TEAD-YAP inh = TEAD-YAP interaction inhibition. HEK-TIYL cells, TEAD-Gal4/YAP UAS-luciferase luminescence. 640,000 compounds, 1.4% hits. inhibition, % at 9.12 µM. AID 1259422; in the data active = inhibition above about 32%;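 note: 0% = median of test compound wells and 100% = reference inhibitor wells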
GPR151 ag = activates the human receptor GPR151; 650,000 compounds, 1% hits; activation, % at 11.2 µM; PathHunter beta-arrestin GPR151 cells, luminescence; Q8TDV0; in the data active = activation above about 4.9%;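 note: 0% = median of compound wells and 100% = cells with positive control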
Target sequence (Q8TDV0 whole entry, looked up): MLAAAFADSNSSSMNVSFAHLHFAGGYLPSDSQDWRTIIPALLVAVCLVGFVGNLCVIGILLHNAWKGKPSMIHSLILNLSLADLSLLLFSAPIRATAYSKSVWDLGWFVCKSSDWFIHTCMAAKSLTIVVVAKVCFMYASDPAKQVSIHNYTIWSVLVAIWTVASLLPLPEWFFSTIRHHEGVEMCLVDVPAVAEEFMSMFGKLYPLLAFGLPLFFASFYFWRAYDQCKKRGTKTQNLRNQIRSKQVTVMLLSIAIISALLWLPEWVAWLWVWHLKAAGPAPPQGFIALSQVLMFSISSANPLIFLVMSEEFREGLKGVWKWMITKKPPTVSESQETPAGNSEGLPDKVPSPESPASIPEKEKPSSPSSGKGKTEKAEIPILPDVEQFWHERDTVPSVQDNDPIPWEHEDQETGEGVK
FBW7 act = activators of human E3 ligase FBW7; Q969H0; AlphaScreen FBW7–phospho-cyclin E peptide binding, activator screen; normalized activity (activation), % at 26.1 µM; 650,000 compounds, 0.13% hits; in the data active = normalized activity above about 1.9%;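 note: purified mutant Fbw7 with reduced substrate affinity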
MITF primary = human MITF inhibition, primary screen; O75030; AlphaScreen MITF homodimerization, bead proximity signal; inhibition, % at 2.6 µM; 650,000 compounds, 0.91% hits; AID 1259374; in the data active = inhibition above about 50%;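 note: 0% = vehicle wells with protein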
An asterisk follows results filed as active; . = not tested or not shown. Shown are actives, neighbours in structure and some others; about 3.5% of the full set was active somewhere.

SMILES	TEAD-YAP inh	GPR151 ag	FBW7 act	MITF primary
Cc1cc(Nc2ccc3c(c2)OCO3)nc(Nc2nccc3ccccc23)n1	34.8*	0.0	-0.2	2.4
Cc1ccc(NC(=O)c2ccc3c(c2)N(CC(=O)OC(C)C)C(=O)C(C)(C)O3)cc1	-15.5	-0.7	-0.1	-8.1
O=C(O)C1Nc2c(O)ccc(Br)c2C2C=CCC12 (centres undefined)	2.0	-0.1	-0.3	85.7*
COC(=O)CN(c1cc(OC)ccc1OC)S(=O)(=O)c1ccc(C)cc1	43.9*	2.0	-0.1	2.9
CCCNc1cc(C)nc(Nc2ccc(-n3ccnc3)cc2)n1	34.9*	1.3	0.0	5.9
CCOC(=O)c1ccc(NC(=O)c2cccc(S(=O)(=O)N(CC)CC)c2)cc1	43.4*	1.0	0.2	4.7
COc1ccc(/C=C(\NC(=O)c2ccc(OC)cc2)C(=O)NC(C)C(=O)O)cc1 (centres undefined)	0.7	1.7	0.0	13.8
CC1CN(C2CCN(Cc3cc(Br)ccc3O)CC2)CC(C)O1 (centres undefined)	9.9	-0.5	0.0	70.5*
CCOC(=O)C1=CN(c2ccc(OCC)cc2)C=C(C(=O)OCC)C1c1cccc(OC)c1	-17.4	-0.5	-0.1	-7.2
CC(C)C(=O)/C(=C/c1ccc(Cl)cc1Cl)n1cncn1	73.1*	1.3	0.0	7.9
COc1ccc2nc(N3CCCCC3)sc2c1	60.5*	-4.4	1.6	13.2
O=C(Nc1nnc(C23CC4CC(CC(C4)C2)C3)s1)c1ccccc1Cl	8.7	-0.3	0.0	5.3
CCn1c(-c2cccc(Cl)c2)n[nH]c1=S	4.5	-0.9	0.0	12.2
Cc1ccccc1CN1C(=O)CSc2ccc(C(=O)NC(C)CCc3ccccc3)cc21 (centres undefined)	5.9	-0.8	0.0	-0.3
CCOC(=O)c1cc2c(=O)n3ccccc3nc2n(CCCOC)c1=NC(=O)c1ccc(C)cc1	-2.7	-0.9	0.0	13.3
CCCOc1ccc2ccccc2c1CO	-9.9	0.6	0.0	0.4
COC(=O)c1ccc2c(=O)n(Cc3ccc4c(c3)OCO4)c(SCC(=O)c3ccc(Br)cc3)nc2c1	-7.4	-0.8	-0.1	8.8
CCC(CC)C(=O)N1CCCC(c2nc(-c3cccc(OC)c3)no2)C1 (centres undefined)	42.2*	-0.5	-0.2	-1.0
O=P(O)(O)OC1[C@H](OP(=O)(O)O)[C@H](O)C(O)[C@H](O)[C@H]1OP(=O)(O)O (some centres undefined)	.	-2.0	.	-5.4
COCc1c(C(=O)N/N=C/c2cccc(OC)c2O)nnn1-c1nonc1N	73.0*	0.0	-0.2	61.0*
Cc1ccc2nc3c(c(Nc4ccc(N(C)C)cc4)c2c1)CCC3	-8.6	-0.8	-0.2	-10.8
O=[N+]([O-])c1ccc(Nc2nccs2)c([N+](=O)[O-])c1	58.5*	-1.4	-0.1	5.3
COc1cc(SC)ccc1C(=O)N1CCN(c2cccc(Cl)c2)CC1	51.2*	0.6	-0.3	10.7
COc1cc2c(cc1OC)CC(C)(C)N(Cc1ccco1)C2	-7.5	0.0	-0.3	0.9
COc1cc(C(=O)/C(=C/c2ccc(C)cc2)c2nc3ccccc3o2)cc(OC)c1OC	4.6	-0.6	-0.1	-11.4
SMILES	TEAD-YAP inh	GPR151 ag	FBW7 act	MITF primary
CCOc1ccc(-n2c(=S)sc3c2nc(SCC(=O)NCc2ccccc2)n2c4ccccc4nc32)cc1	3.8	0.4	0.0	-1.3
COc1cccc(C2(O)CSC3=C(C#N)C(c4cccc(Cl)c4)CC(=O)N32)c1 (centres undefined)	67.4*	0.3	0.3	24.4
CC(C)N(CCNc1nc(-c2ccc(C(=O)NC3CC3)cc2)nc2c1ncn2-c1ccsc1)C(C)C	60.3*	-0.6	0.0	-8.7
Cc1ccc(-c2nnn(CC(=O)c3ccc4c(c3)OCCO4)n2)cc1	-3.6	-0.7	-0.1	-10.6
CC(C)CC(=O)Nc1ccnn1C1CCN(C2CSCCSC2)CC1	-4.8	1.1	-0.1	6.8
Cc1ccc(-c2csc(NC(=O)c3ccc(Oc4ccccc4)cc3)n2)o1	-5.4	-0.7	-0.2	19.4
COCCNC(=O)c1cc(I)c(OC)c(OC)c1	-10.7	0.5	0.5	-6.5
COc1ccc(CN(C)Cc2nc(CCc3ccccc3)no2)c2cccnc12	35.4*	-1.4	0.6	5.8
O=C1COc2ccc(C(=O)COC(=O)c3cc(O)c(O)c(O)c3)cc2N1	2.3	2.4	0.1	82.5*
Cc1ccc(Cl)cc1NC(=O)CSc1nnc(N)s1	12.0	-1.6	0.4	12.1
CN(C)Cc1ccc(C2CCCCN2c2nncc(-c3ccc4c(c3)OCO4)n2)cc1 (centres undefined)	-5.8	0.9	0.9	-14.3
Cc1c(C(=O)OCC(C)C)[nH]c2c1C(=O)CC(c1ccco1)C2 (centres undefined)	48.8*	1.8	-0.4	3.2
CCc1ccc2nc(NC(=O)Cc3csc(NC(=O)c4ccco4)n3)sc2c1	-35.8	-0.4	0.1	-8.0
Cc1onc(-c2ccccc2)c1C(=O)N1CCN(c2ccc([N+](=O)[O-])cc2Cl)CC1	3.3	-1.0	-0.1	1.9
NC(=O)N/N=C/c1cccc(C(=O)O)c1O	3.2	1.5	-0.2	-5.9
CC(=O)c1c(C)[nH]c(C(=O)OCCCCN2C(=O)c3ccccc3C2=O)c1C	53.8*	-0.3	0.0	-5.6
Cc1cc(C)cc(OCCNCCO)c1	-6.0	1.1	-0.4	17.8
O=c1c2cc(Cl)ccc2[nH]c(=S)n1C1CCCCC1	2.5	0.6	0.1	8.4
CC1=C(C(=O)Nc2cccc(F)c2)C(c2ccsc2)C2=C(CC(C)(C)CC2=O)N1 (centres undefined)	53.5*	-0.7	-0.1	0.3
COc1ccc(N=C2O/C(=C\c3sc(=S)n(CC4CCCO4)c3O)N=C2C#N)cc1 (centres undefined)	9.1	-1.4	-0.5	51.7*
c1ccc(-n2ncc3c(N4CCOCC4)ncnc32)cc1	70.4*	-1.4	0.2	1.3
C/C(CC(=O)Nc1ccc(F)cc1F)=N\NC(=O)c1ccc(O)cc1	-16.8	-1.1	2.1*	16.2
CCN(CC)CCNc1nc2cc(OC)c(OC)cc2c2nc(-c3ccccc3)nn12	54.4*	0.3	-0.5	9.2
Cc1c(Cl)cccc1NS(C)(=O)=O	-1.6	-0.2	0.0	2.2
Cc1cc(C(=O)N2CCCC(C(=O)Nc3cccc(-c4ccc(F)cc4)c3)C2)n(C)n1 (centres undefined)	45.3*	2.1	0.2	16.6
SMILES	TEAD-YAP inh	GPR151 ag	FBW7 act	MITF primary
CCOc1cccc2c1NC(c1ccc(C(=O)O)cc1)C1CC=CC21 (centres undefined)	-8.4	-0.2	-1.9	58.8*
Cc1noc(C)c1S(=O)(=O)Nc1cccc(F)c1	-4.8	0.4	-0.1	1.2
COc1ccc(NC(=O)c2noc3c2COc2ccccc2-3)c(OC)c1	-9.1	-0.5	-0.2	6.8
COc1ccc2oc(-c3ccccc3Cl)cc(=O)c2c1	48.5*	-4.9	2.6*	5.8
COc1ccc(OC)c(C2CC(=O)N3C(=C2C#N)SCC3(O)c2ccc(F)cc2)c1 (centres undefined)	-17.8	-0.8	0.0	13.6
CC(=O)c1cccc(N=Cc2ccc(OC(=O)c3ccccn3)cc2)c1	-7.1	-2.4	-0.3	19.8
COc1ccc(Cn2c(=O)[nH]c3c(C(N)=O)nc(-c4cccc(C)c4)nc32)cc1	6.9	-0.2	0.0	-0.1
COc1ccc(OC)c(S(=O)(=O)Oc2c(C)cccc2C)c1	-2.6	2.7	-0.1	-4.8
Oc1ccc(/C=N/Nc2nc3ccccc3[nH]2)c(O)c1O	-17.0	-1.1	-0.9	39.5
CC1CCN(c2nc3c(c(=O)[nH]2)CCN(Cc2ccc(N(C)C)cc2)C3)CC1	6.0	0.7	-0.3	14.9

Compound activity: PubChem, The Scripps Research Institute Molecular Screening Center
